Laboratory results from PubChem BioAssay AID492989 (National Center for Advancing Translational Sciences (NCATS), 2010).
Activity calls are given as the source filed them.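 How the source made its calls: active means clear inhibition seen at one or more tested concentrations; inactive means basal response, no inhibition.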

Each compound was assayed against Tyrosyl-DNA phosphodiesterase 1 (Homo sapiens) (UniProt Q9NUW8) (assay: Gel-Based Assay for Inhibitors of Tyrosyl-DNA Phosphodiesterase (TDP1)). Conditions: recombinant TDP1, 32P-DNA substrate gel cleavage.
Tyrosyl-DNA phosphodiesterase 1 (Homo sapiens), sequence (Q9NUW8 whole entry, looked up): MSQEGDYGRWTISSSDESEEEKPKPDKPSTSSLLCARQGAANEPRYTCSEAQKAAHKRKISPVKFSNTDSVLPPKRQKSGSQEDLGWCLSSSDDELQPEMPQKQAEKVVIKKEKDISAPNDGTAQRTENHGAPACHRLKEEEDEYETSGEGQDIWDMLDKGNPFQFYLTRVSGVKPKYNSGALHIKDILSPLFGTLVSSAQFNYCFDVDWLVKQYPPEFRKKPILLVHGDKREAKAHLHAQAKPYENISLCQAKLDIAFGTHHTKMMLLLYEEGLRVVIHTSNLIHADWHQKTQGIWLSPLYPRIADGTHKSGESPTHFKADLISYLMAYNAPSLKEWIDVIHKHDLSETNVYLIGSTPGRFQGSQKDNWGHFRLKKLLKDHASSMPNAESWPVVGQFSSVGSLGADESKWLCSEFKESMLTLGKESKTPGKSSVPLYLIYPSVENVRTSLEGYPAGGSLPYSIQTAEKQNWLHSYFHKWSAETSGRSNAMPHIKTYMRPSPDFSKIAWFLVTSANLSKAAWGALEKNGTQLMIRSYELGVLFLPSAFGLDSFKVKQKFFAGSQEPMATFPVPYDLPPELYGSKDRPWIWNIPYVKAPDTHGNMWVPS
Excerpt: Assay Overview: Human tyrosyl-DNA phosphodiesterase I (Tdp1) is a rational anticancer target because this enzyme is involved in the repair of DNA lesions created by the trapping of human DNA topoisomerase I (Top1) following treatment by anticancer agents such as camptothecins. Recombinant Tdp1 was expressed and purified from E. coli in the laboratory (Anthony et al, Nucleic Acids Research, 2007, Vol. 35, 4474-4484). See below for assay protocol. NIH Molecular Libraries Probe Production Network [MLPCN] NIH Chemical Genomics Center [NCGC] Assay Provider: Yves Pommier and Christophe Marchand, National Cancer Institute
5'-32P-labeled DNA substrate (1 nmol/L; N14Y; 5'-GATCTAAAAGACTT-pY-3') was incubated with 0.2 nmol/L recombinant Tdp1 in the absence or presence of inhibitor for 15 min at room temperature in an assay buffer containing 1X PBS, pH 7.4, 80 mmol/L KCl and 0.01% Tween-20. Reactions were terminated by the addition of 1 volume of gel loading buffer [99.5% (v/v) formamide, 5 mmol/L EDTA, 0.01% (w/v) xylene cyanol, and 0.01% (w/v) bromophenol blue]. Samples were subjected to a 16% denaturing PAGE and gels were exposed after drying to a PhosphorImager screen (GE Healthcare). Gel images were scanned using a Typhoon 8600 (GE Healthcare) and densitometric analyses were performed using the ImageQuant software (GE Healthcare).
In the case of `O=c1c2ccccc2nc2sc(Nc3ccc(F)cc3)nn12`, the outcome is reported as “inactive”.
`O=c1c2ccccc2nc2sc(Nc3cccc(Cl)c3)nn12` was tested, and the Potency was 7.4 µM (active).
In the case of `O=c1c2ccccc2nc2sc(Nc3ccc(Br)cc3)nn12`, the outcome is reported as “inactive”.
With `Cc1cccc(Nc2nn3c(=O)c4ccccc4nc3s2)c1` the Potency was 10 µM (active).
`Nc1ccc2c(=O)n3nc(Nc4ccc5c(c4)CCC5)sc3nc2c1` was tested, and the outcome was “inactive”.
In the case of `COc1ccc2c(=O)n3nc(Nc4ccc5c(c4)CCC5)sc3nc2c1`, the Potency is reported as 11 µM (active).
With `CN(c1ccc2c(c1)CCC2)c1nn2c(=O)c3ccccc3nc2s1` the outcome was “inactive”.
`O=c1c2ccc([N+](=O)[O-])cc2nc2sc(Nc3ccc4c(c3)CCC4)nn12` was tested, and the Potency was 37 µM (active).
In the case of `O=c1c2ccccc2nc2sc(Nc3cccc(Br)c3)nn12`, the outcome is reported as “inactive”.
With `CN(C)c1ccc2c(=O)n3nc(Nc4ccc5c(c4)CCC5)sc3nc2c1` the outcome was “inactive”.
`Cc1ccc(Nc2nn3c(=O)c4ccccc4nc3s2)cc1C` was tested, and the Potency was 10 µM (active).
`O=c1c2ccccc2nc2sc(Nc3cccc(C(F)(F)F)c3)nn12` was tested, and the outcome was “inactive”.
For `COc1cccc(Nc2nn3c(=O)c4ccccc4nc3s2)c1`, the Potency was 100 µM (active).
In the case of `O=c1c2ccccc2nc2sc(Nc3ccc4c(c3)CNC4)nn12`, the Potency is reported as 100 µM (active).
`CCc1cccc(Nc2nn3c(=O)c4ccccc4nc3s2)c1` was tested, and the outcome was “inactive”.
`O=c1c2ccc(Br)cc2nc2sc(Nc3ccc4c(c3)CCC4)nn12` was tested, and the Potency was 1.1 µM (active).
For `CN1CCN(c2cccc(Nc3nn4c(=O)c5ccccc5nc4s3)c2)CC1`, the outcome was “inactive”.
For `CC(C)N1Cc2ccc(Nc3nn4c(=O)c5ccccc5nc4s3)cc2C1`, the Potency was 22 µM (active).
With `O=c1c2ccccc2nc2sc(Nc3ccc4c(c3)OCO4)nn12` the Potency was 12 µM (active).
In the case of `O=c1c2ccccc2nc2sc(Nc3cccc(-c4ccncc4)c3)nn12`, the Potency is reported as 11 µM (active).
For `O=c1c2ccccc2nc2sc(Nc3cccc4ccccc34)nn12`, the Potency was 14 µM (active).
With `O=c1c2ccccc2nc2sc(Nc3ccc4c(c3)CCC4)nn12` the Potency was 2.5 µM (active).
In the case of `O=c1c2ccccc2nc2sc(Nc3ccccc3)nn12`, the Potency is reported as 100 µM (active).
With `CC(C)(C)NS(=O)(=O)c1cccc(Nc2nn3c(=O)c4ccccc4nc3s2)c1` the Potency was 34 µM (active).
With `O=c1c2ccc(C(F)(F)F)cc2nc2sc(Nc3ccc4c(c3)CCC4)nn12` the Potency was 12 µM (active).
